From PubChem
Vaccinia mCherry: vaccinia inhibition (mCherry reporter); Vaccinia virus mCherry reporter infection, fluorescence; Potency, µM (series often up to 36.5 µM), for the others: top-dose activity change, negative = inhibition, hits mostly inhibitors; actives 0.63% (n = 310,000); AID 720579; calls by dose curve; tested in A549 cells; note: nearly all actives have a fitted effect of over 35% in size
LASV entry inh: inhibitors of Lassa virus binding or cell entry. Lassa virus pseudotype entry inhibition, cell reporter. Potency, µM (series often up to 37.9 µM), for the others: at the top dose activity change, negative = inhibition, most hits filed as inhibitors. actives 1.2% (n = 300,000); calls by dose curve; tested in HEK293 cells; note: nearly all actives have a fitted effect of over 50% in size
VACV Venus inh: inhibitors of vaccinia virus (Venus reporter); Potency, µM (series often up to 36.5 µM), for inactives: top-dose activity change, negative = inhibition, most hits filed as inhibitors; Vaccinia virus Venus reporter expression, fluorescence; AID 720580; actives 0.46% (n = 330,000); calls by dose curve; tested in A549 cells; note: nearly all actives have a fitted effect of over 30% in size
MARV entry inh: blocks Marburg virus binding to or entry into cells; actives 1.8% (n = 300,000); Potency, µM (doses to about 37.8 µM), for inactives: top-dose activity change, negative = inhibition, most hits filed as inhibitors; Marburg virus pseudotyped entry inhibition, cell reporter; AID 540276; calls by dose curve; tested in HEK293 cells
An asterisk follows results filed as active; i = inactive; ? = inconclusive; . = not tested or not shown; ! = a repeat was not active; [ ] = another dose, or the depositor's remark. This is a sample that favours compounds with a hit; in the whole collection about 2.5% have one here. % is set by controls: 0 for no effect and ±100 for the full control effect; potency is the fitted concentration of half-maximal effect.

SMILES	Vaccinia mCherry	LASV entry inh	VACV Venus inh	MARV entry inh
COc1ccc(COC(=O)NN=C2C[C@@H](O)[C@@H](O)[C@@H]3[C@H]4C(=O)N(Cc5ccc6c(c5)OCO6)C(=O)[C@@H]4CC[C@H]23)cc1	.	0.266µM*	.	4.1%[14.2 µM]
C=CCN1C(=O)[C@]2(O[C@H](C)CC3=CCCC32)c2c(Br)cccc21 (stereo partly drawn)	.	?	.	2.0%[14.2 µM]
COC1=C(C2C(OC)CCC3CCCCC32)C2=C(CCCC2)CC1 (stereo not drawn)	.	.	.	5.9%[14.2 µM]
CC1CCc2c(sc(NC(=O)c3ccco3)c2C(=O)O)C1 (stereo not drawn)	-21.5%	?	-22.9%	3.55µM*
COc1cccc2[nH]c3c(N4CCCCC4)ncnc3c12	-25.2%	15.4%	-18.7%	9.5%
Cc1cc(C)c(S(=O)(=O)/N=C2\C=C(Nc3ccc(C(=O)O)cc3)C(=O)c3ccccc32)c(C)c1	?	?	?	5.62µM*
Nc1ncnc(N)c1N=Nc1ccccc1	?	?	?	5.01µM*
CCN(CC)S(=O)(=O)c1cccc(C(=O)Nc2nc3cc4c(cc3s2)OCCO4)c1	?	?	?	18.3µM*
CCN(CC)c1ccc(-c2nnc(SCC(=O)Nc3ccccc3C#N)n2-c2ccccc2)cc1	.	11.2µM*	?	?
COc1cccc2c1C(=O)c1c(O)c3c(c(O)c1C2=O)C[C@](O)(C(C)=O)C[C@H]3O[C@@H]1C[C@@H](N)[C@@H](O)[C@@H](C)O1	43.5%	.	480.5%	.
Cc1onc(-c2ccccc2Cl)c1C(=O)NCc1nc(-c2ccc(C(F)(F)F)cc2)no1	?	10µM*	-20.4%	?
CCC1CN(CCNC(=O)c2cccnc2OC)Cc2cc(OC)ccc2O1 (stereo not drawn)	-13.4%	.	-1.0%	.
CN(C)C(=O)c1ccc(-c2nc(Nc3ccc(F)cc3)c3ccccc3n2)cc1	i	.	-12.2%	.
Cc1ncc2c(c1CNC(=O)c1ccc3c(c1)OCO3)CCN(C(=O)/C=C/c1ccccc1Cl)C2	-7.5%	.	-7.6%	.
COc1cc(C(=O)N/N=C/C23CC[C@@H](O)CC2(O)CC[C@@H]2[C@@H]3CCC3(C)C(C4=CC(=O)OC4)CCC23O)ccc1O (stereo partly drawn)	10µM*	?	?	?
O=c1cc(-c2cccc(F)c2)oc2ccccc12	1.4%	3.9%[46.1 µM]	-2.0%	13.8%[46.1 µM]
CC(C)(C)C1=CC(=O)C(N2CCOCC2)=CC1=O	i	12.6µM*	-12.6%	?
CCOc1ccc(-n2c(C)cc(C(=O)CCl)c2C)cc1	-29.6%	10µM*	-9.4%	?
c1ccc(-c2csc3ncnc(Sc4nnnn4-c4ccccc4)c23)cc1	?	.	-29.3%	.
CC1CN(S(=O)(=O)c2cc(C(=O)NCCCN3CCCC3=O)ccc2Cl)CC(C)O1 (stereo not drawn)	-14.6%	2.1%	-10.7%	2.24µM*
Cn1c(NC[C@@H](O)c2ccccc2)nc2c1c(=O)n(Cc1ccc(Cl)cc1)c(=O)n2C	.	.	.	-6.7%
CCN(CC)CCCNC(=O)c1c(O)c2ccccc2n(Cc2ccccc2)c1=O	?	?	?	14.1µM*
CCN(CC)CCCN1C(=O)C(O)=C(C(=O)c2ccc(C)o2)[C@@H]1c1ccc(C)o1	.	.	.	8.0%
Nc1ccc(/C=C/c2ccnc3ccccc23)c(N)c1	-12.4%	.	17.0%	.
CN(C)CCC(Oc1ccccc1OCc1ccccc1)c1ccccc1 (stereo not drawn)	i	?	-22.9%	?
SMILES	Vaccinia mCherry	LASV entry inh	VACV Venus inh	MARV entry inh
COc1cc(/C=C2/CCCC(C(=O)C(F)(F)F)=C2O)ccc1O	-18.2%	7.0%	-7.6%	4.6%[46.1 µM]
C(=C\c1ccnc2ccccc12)/c1ccc(-[n+]2cc[n+](-c3ccc(/C=C/c4ccnc5ccccc45)cc3)cc2)cc1	-13.7%	.	-3.2%	.
CSc1nc(N(C)NC(=O)c2ccc(F)cc2)c2ccccc2n1	.	?	?	1.26µM*
COc1ccc2cc(CN(CC3CCCO3)C(=O)Nc3ccccc3OC)c(=O)[nH]c2c1 (stereo not drawn)	?	.	-26.9%	?
Cc1ccnc(Nc2nc(-c3sc(C)nc3C)cs2)c1	3.55µM*	14.9%[46.1 µM]	?	5.62µM*
Cc1cccc(C(=O)N2CCOc3ccc(CN(C)Cc4cc(C5CC5)n[nH]4)cc3C2)n1	-5.8%	.	-9.2%	.
Cc1sc2nc(CN3CCCC3)nc(N3CCN(S(=O)(=O)c4cccs4)CC3)c2c1C	.	-7.0%	.	14.6µM*!
COc1cc(/C=N/N=C2/NC(=O)C(c3ccccc3)S2)ccc1O (stereo not drawn)	-19.3%	4.47µM*	-16.7%	14.9%
CCc1[nH]nc(C(=O)NC2CCCc3c2cnn3-c2cc(C)cc(C)c2)c1C (stereo not drawn)	?	?	6.8%	3.55µM*
Cc1cc(/C=C/c2ccnc3ccccc23)ccc1N(C)C	-4.4%	.	-15.8%	.
CCCN1CCc2cc(O)cc3c2C1Cc1ccc(O)c(O)c1-3 (stereo not drawn)	i	.	-11.4%	35.5µM*
O=C(C1CCCCC1)N1CCOc2ccc(CN3CCN(Cc4ccccn4)CC3)cc2C1	-9.0%	.	6.2%	.
c1ccc2sc(-c3cc4c(c(OC5CCOC5)c3)OCCN(Cc3cccn3-c3nccs3)C4)nc2c1 (stereo not drawn)	-12.4%	.	-4.9%	.
COC(=O)C(N)Cc1ccc(O)c(O)c1 (stereo not drawn)	4.7%	14.3%	0.9%	10.0%
CN(C)S(=O)(=O)c1ccc(N2CCN(S(=O)(=O)c3ccc(F)cc3)CC2)c(Cl)c1	10µM*	?	10µM*	?
C[C@]12C=CC(=O)C=C1CCC1C2=CC[C@]2(C)[C@@H](C(=O)CN3CCN(c4cc(N5CCCC5)nc(N5CCCC5)n4)CC3)CC[C@@H]12 (stereo partly drawn)	.	.	.	5.62µM*
CCc1ccccc1Nc1nc(N)nc(COC(=O)c2cccn2C)n1	.	?	.	8.2µM*
O=C1[C@H]2[C@@H]3[C@@H](O)[C@H](O)CC(=NOCc4ccccc4)[C@@H]3CC[C@H]2C(=O)N1C[C@@H]1CCCO1	.	.	.	6.1%[14.2 µM]
Cc1ccc(NNC(=O)c2ccno2)c(C)c1	-14.3%	?	-10.7%	8.91µM*
N#Cc1c(N)nc(SCC(=O)C23CC4CC(CC(C4)C2)C3)c(C#N)c1-c1ccc(Cl)cc1	.	-23.7%	1.5%	-4.8%[46.1 µM]
CC[n+]1c(/C=C/N(C)c2ccccc2)sc2ccc(Cl)cc21	-8.1%	?	-9.5%	2.91µM*
CCN(CC)C(=O)[C@H]1CC(CC(=O)NC/C=C(\C)CCC=C(C)C)C(=O)N2CCc3c([nH]c4ccccc34)[C@]12C (stereo partly drawn)	-14.5%	.	-16.4%	.
Cc1nn(-c2ccccc2)c(C)c1/C=N/NC(=O)c1cccs1	i	3.16µM*	?	11.2µM*
CCC1CC(/C(C)=N/NC(N)=O)OC1=O (stereo not drawn)	-13.0%	-11.7%	-7.3%	6.3%
C/C=C/c1ccc(OCC(=O)Nc2cc(OC)c(OC)c(OC)c2)c(OC)c1	-21.3%	10µM*	-18.4%	?
COc1cc(C(=O)ONC(=O)c2ccc(OC(F)F)cc2)cc(OC)c1OC	-18.9%	9.2µM*	-7.2%	?
CCCN1CNc2c(c(=O)[nH]c(=S)n2CCc2c(C)cccc2C)C1	-13.4%	.	-5.7%	.
C#CCOCCOCCOCCNc1nc(N2CCN(C(=O)CCCCCCCCCCNC(=O)Cn3cc(C[C@@H](C)O)nn3)CC2)nc(N2CCN(C(=O)CCCCCCCCCCNC(=O)[C@@H]([C@H](C)O)n3cc(C)nn3)CC2)n1	-26.1%	.	?	.
